Screening data (PubChem)
Only some compounds are listed: those with a hit (about 0.45% of all), similar ones and a draw of the others.
Chronic BCR inh: chronic active BCR signaling inhibition. ABC-DLBCL IkBa-CBG/CBR reporter, luminescence ratio, 4 h. Potency, µM (top dose mostly 46.1 µM), without a hit: at the highest dose activity change, negative = inhibition, actives largely listed as inhibitors. 0.05% of 340,000 active; active = well fitted inhibition curve with a large enough effect in the signal ratio, with a control signal flat, not every such curve was filed as active; inconclusive = small, poorly fitted or top-dose-only effect, or effect the other way, or a change in a side signal; the % refers to the signal ratio;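 note: plate controls were basal doxycycline-induced cells for no effect and cells given 10 µM MG132 for full effect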
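Doxycycline induced both beetle luciferases in TMD8 lymphoma cells; IKK-driven degradation limits the IkappaBalpha-fused green signal, while red luminescence normalises for cell number and nonspecific effects. Compounds tested up to 46 uM, 4 hrs.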
B2AR arrestin: beta2AR (human) beta-arrestin recruitment activity | AID 492947 | beta-arrestin recruitment to beta2AR, cell-based reporter | Potency, µM (series often up to 46.1 µM), inactives show at the top dose activation, actives largely listed as activators | P07550 | 0.02% of 330,000 active;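 note: 0% = DMSO controls and full agonism = EC100 isoproterenol or metaproterenol; nearly all actives have a fitted effect of over 65% in size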
Pin1 inh: blocks the human prolyl isomerase Pin1; Q13526; Pin1 FP peptide displacement, HiFluor488, 10 min; Potency, µM (highest dose often 115 µM), inactives show at the highest dose activity, negative = inhibition, most hits filed as inhibitors; 0.009% of 390,000 active; AID 504891; active = well fitted inhibition curve with a large enough effect in the polarisation, with a control signal flat, not every such curve was filed as active; inconclusive = small, poorly fitted or top-dose-only effect, or effect the other way, or a change in a side signal; inactive = no such curve, though single readings can be large or run the other way; the % refers to the polarisation; note: % is set by controls: 0 for no effect and ±100 for the full control effect
Tb PGK inh: blocks T. brucei phosphoglycerate kinase. P07378. PGK/GAPDH coupled, Kinase-Glo luminescence, 60 min. Potency, µM (doses to about 57.5 µM), without a hit: top-dose activity change, negative = inhibition, most hits filed as inhibitors. 0.043% of 380,000 active. AID 602233; note: % is set by controls: 0 for no effect and ±100 for the full control effect; nearly all actives have a fitted effect of over 60% in size
Target sequence (P07378 whole entry, looked up): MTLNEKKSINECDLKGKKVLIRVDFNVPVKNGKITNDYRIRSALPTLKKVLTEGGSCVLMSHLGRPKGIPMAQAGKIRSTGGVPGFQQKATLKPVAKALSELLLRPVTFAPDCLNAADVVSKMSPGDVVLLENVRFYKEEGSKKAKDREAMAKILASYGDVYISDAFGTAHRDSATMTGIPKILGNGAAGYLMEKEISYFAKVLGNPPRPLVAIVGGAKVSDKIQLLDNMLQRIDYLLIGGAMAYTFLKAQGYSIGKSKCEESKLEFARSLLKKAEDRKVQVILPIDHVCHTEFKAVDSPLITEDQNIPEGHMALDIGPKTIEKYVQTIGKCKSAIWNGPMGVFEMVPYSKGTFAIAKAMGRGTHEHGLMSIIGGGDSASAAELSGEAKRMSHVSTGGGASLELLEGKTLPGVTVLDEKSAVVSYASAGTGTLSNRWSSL
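Recombinant glycosomal PGK reaction used 1,3-bisphosphoglycerate generated in-well by GAPDH (100nM final) in 100mM TEA pH 7.6, 5mM MgCl2, 0.01% Tween-20. After 60 minutes at room temperature, ATP was read by Kinase-Glo Plus luminescence end-point.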
Anesthetic bind: binds horse apoferritin like a general anesthetic. Potency, µM (top dose mostly 77.5 µM), without a hit: at the top dose activity change, negative = displacement, most hits filed as inhibitors. P02791. AID 485281. apoferritin/1-aminoanthracene competitive binding, fluorescence. 0.074% of 350,000 active; note: % is set by controls: 0 for no effect and ±100 for the full control effect; nearly all actives have a fitted effect of over 20% in size
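Concentration-response curves derived by four-parameter Hill fitting of normalized fluorescence, where compounds displaced 1-AMA from 10 uM horse apoferritin following a brief 10 min room-temperature incubation; propofol titration acted as positive control.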
FEN1 inh-1: human FEN1 inhibition; P39748; Recombinant FEN1 flap cleavage, fluorescence, 15 min; Potency, µM (series often up to 114 µM), for the others: at the highest dose activity change, negative = inhibition, hits mostly inhibitors; 0.35% of 390,000 active; note: % is set by controls: 0 for no effect and ±100 for the full control effect; nearly all actives have a fitted effect of over 65% in size
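FEN1 at 10 nM preincubated with compounds 15 min at room temperature, then flap DNA substrate added at 50 nM final. Signal read at 0 and 15 min; concentration-response fitted with four-parameter Hill equation.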
FEN1 inh-2: FEN1 inhibition, cherry-pick retest; AID 720498; FEN1 flap cleavage, TAMRA/BHQ2 fluorogenic DNA substrate; shares compounds with FEN1 inh-1; Potency, µM, usual class: inhibitors; 79% of 880 active; note: nearly all actives have a fitted effect of over 60% in size
An asterisk follows results filed as active; i = inactive; ? = inconclusive; · = no result shown; [ ] = another dose, or the depositor's remark. Unless noted, calls come from the whole dose curve; as a rule, active = well fitted curve in the direction sought with a large enough effect; inconclusive = small, poorly fitted or top-dose-only effect, or another doubt; inactive = no such curve, though single readings can be large; an effect the other way counts as inactive or inconclusive. Potency is the fitted concentration of half-maximal effect.

SMILES	Chronic BCR inh	B2AR arrestin	Pin1 inh	Tb PGK inh	Anesthetic bind	FEN1 inh-1	FEN1 inh-2
CN1CCN(c2cc(N3CCN(C(=O)c4ccco4)CC3)c3c4c(onc24)-c2ccccc2C3=O)CC1	?	0%	-3%	-8%	-4%	?	·
Cc1cc2c(s1)c1cnn(Cc3c(F)ccc(Cl)c3F)c(=O)c1n2C	·	·	1%	·	·	·	·
COc1ccc(C2Nc3ccccc3C(=O)N2Cc2ccccc2)cc1COc1ccc(NC(=O)c2ccccc2)cc1 (stereo not given)	·	·	12%	·	·	·	·
CN(Cc1cccs1)c1ncnc2ccc(-c3ccc4cn(C)nc4c3)cc12	·	·	20%	·	·	·	67*
O=C(C[N+]12CN3CN(CN(C3)C1)C2)c1ccc(Cl)cc1	·	·	·	·	·	14%	·
NC(=S)NN=Cc1ccc(-c2ccc(S(=O)(=O)Nc3ncccn3)cc2)o1	1%	0%	?	-29%	·	79µM*	24*
CSC1=NSC2=NC(=O)/C(=C\c3cccs3)C(=N)N12	?	-1%	0%	-9%	2%	4%	·
O=C(CN1C(=O)/C(=C/c2ccco2)SC1=S)Nc1ccc(C(=O)O)c(O)c1	1%	0%	34%	28µM*	-21%	3%	27*
O=C(CNC(=O)C1CCCCCC1)OC(C(=O)Nc1cc(C(F)(F)F)ccc1Cl)c1ccccc1 (stereo not given)	·	·	1%	·	·	·	·
O=C(CN1C(=O)N/C(=C\c2cccn2-c2cccc(C(=O)O)c2)C1=O)Nc1ccccc1F	·	·	1%	·	·	·	·
COc1ccc(C(=O)N/N=C/c2ccc(OC)c(COc3ccccc3)c2)cc1	12%	0%	24%	6%	-3%	-3%	·
CCc1ccc(NC(=S)/N=C(\N)Nc2nc(C)c3cc(CC)ccc3n2)cc1	-10%	-1%	25%	3%	-11%	-20%	·
O=C(CNC(=O)C1CCCCC1)OC(C(=O)Nc1cc(C(F)(F)F)ccc1Cl)c1ccccc1 (stereo not given)	·	·	0%	·	·	·	·
O=C(Cc1cnn(-c2ccccc2)c1)c1ccc(O)c(O)c1O	?	0%	?	-2%	-18%	25µM*	34*
Cc1nnc(NC(=O)c2sc3nc(-c4cccs4)cc(C(F)(F)F)c3c2N)s1	?	0%	?	-18%	?	?	?
COc1ccc(C)cc1NC(=O)C(OC(=O)CNC(=O)c1ccccc1)c1ccccc1 (stereo not given)	·	·	-1%	·	·	·	·
COc1cc([N+](=O)[O-])ccc1NC(=O)Nc1cnccn1	0%	0%	?	-6%	-1%	-19%	?
CCN(C(=O)COC(=O)c1ccc([N+](=O)[O-])o1)C1CCCCC1	5%	8%	-8%	-6%	·	-16%	17*
O=C1c2ccccc2C(=O)c2c1ccc(O)c2O	·	·	?	?	-9%	7.9µM*	7.6*
CN(C)CCCNc1cc(-c2ccccc2)nc2cc(-c3cccc(F)c3)nn12	?	0%	3%	-5%	-10%	?	48*
CCCCCCCCCC[n+]1cccc2cc(Br)ccc21	·	·	·	·	·	3%	·
COc1cccc2c1C(=O)c1c(O)c3c(c(O)c1C2=O)C[C@](O)(C(=O)CO)C[C@H]3O[C@@H]1C[C@H](N)[C@H](O)[C@H](C)O1	·	·	·	·	1%[29.3 µM]	·	·
Cc1csc(N/N=C/c2ccc(O)c([N+](=O)[O-])c2)n1	?	-1%	?	-1%	?	79µM*	67*
O=C(Cc1nnc(CNC(=O)c2ccccc2)o1)Nc1cc(C(F)(F)F)ccc1Cl	·	·	-6%	·	·	·	·
COc1cc(/C=C2/C(C)=C(C#N)c3nc(N)c(C#N)c(C)c32)ccc1OCC(=O)O	3%	0%	-10%	0%	-10%	?	·
C[C@@H]1CN=C2N(CCNC(=O)CCC3CCCCC3)[C@H](Cc3ccc(O)cc3)CN21	-19%	-1%	0%	-3%	-13%	-4%	·
